Measured values as given in PubChem BioAssay (EPA / NIEHS).
Records with an inconclusive call do not appear. Activity calls are given as the source filed them. Rule for the calls, unless noted: active = hit-call score of the fitted dose curve at least 0.9, where 1 is the maximum; inactive = score below 0.9.

What was measured:
[1] = ATG_NFI_CIS: Attagene CIS-FACTORIAL HepG2 Assay for human Nuclear Factor I (NFI) (AID 2282989); details: HepG2 cis-regulatory reporter, NFI response element transcription; actives raise or lower the signal
Summary of the method: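 Endogenous TF activity in HepG2 cells transiently transfected with cis-element-driven multiplexed reporter units, read 24 h after dosing. Reporter mRNA quantified by RT-PCR, 6-FAM labelling, HpaI digestion and capillary electrophoresis; bidirectional fit versus DMSO.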

[2] = molecular target: Myc proto-oncogene protein (Homo sapiens) (UniProt P01106); test: ATG_Myc_CIS: Attagene CIS-FACTORIAL HepG2 Assay for human Myelocytomatosis (Myc) Proto-Oncogene Transcription Factor (AID 2282990); details: HepG2, Attagene cis-reporter transcription factor activity; actives raise or lower the signal
Chain of Myc proto-oncogene protein (Homo sapiens) (P01106 whole entry, looked up): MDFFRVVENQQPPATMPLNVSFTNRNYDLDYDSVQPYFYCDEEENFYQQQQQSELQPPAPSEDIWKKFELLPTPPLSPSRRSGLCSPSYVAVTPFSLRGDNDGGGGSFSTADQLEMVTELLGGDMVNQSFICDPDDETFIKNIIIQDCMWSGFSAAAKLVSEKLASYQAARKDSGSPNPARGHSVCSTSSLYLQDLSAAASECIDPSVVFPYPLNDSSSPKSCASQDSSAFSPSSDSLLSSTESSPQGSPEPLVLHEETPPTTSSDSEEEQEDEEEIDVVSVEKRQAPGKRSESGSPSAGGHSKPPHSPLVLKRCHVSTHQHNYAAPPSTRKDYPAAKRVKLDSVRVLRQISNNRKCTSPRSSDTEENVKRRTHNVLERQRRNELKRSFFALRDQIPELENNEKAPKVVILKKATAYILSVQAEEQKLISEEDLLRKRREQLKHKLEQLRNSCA
Summary of the method: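 Multiplexed cis-reporter transcription in HepG2 cells after 24 h chemical treatment. Reporter mRNA measured by RT-PCR and capillary electrophoresis fluorescence; activity fitted bidirectionally against DMSO control.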

[3] = ATG_NF_kB_CIS: Attagene CIS-FACTORIAL HepG2 Assay for human Nuclear Factor Kappa B (NF-kB) (AID 2282991); details: HepG2 Attagene cis-factorial NF-kB reporter mRNA; actives raise or lower the signal
Summary of the method: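 After 24 h compound incubation, transfected HepG2 cells yield total RNA; reporter cDNA is PCR-amplified, end-labelled with 6-FAM, HpaI-digested and analysed on a genetic analyser. Endogenous factor activity, DMSO-referenced bidirectional fit.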

[4] = ATG_NRF2_ARE_CIS: Attagene CIS-FACTORIAL HepG2 Assay for human Nuclear Factor Erythroid 2 Related Factor 2 (NFR2) response to Antioxidant Response Elements (ARE) (AID 2282992); details: HepG2 Attagene ARE/NRF2 reporter, transcription factor activity; actives raise or lower the signal
Summary of the method: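 Transient MRTU transfection of HepG2; 24 h compound exposure; TriZol RNA, RT with oligo(dT), PCR, 6-FAM primer extension, HpaI cut, CE. Bidirectional fit vs DMSO.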

[5] = ATG_Oct_MLP_CIS: Attagene CIS-FACTORIAL HepG2 Assay for human Octamer-Binding Transcription Factor (Oct) (AID 2282993); details: HepG2 Attagene cis-factorial Oct reporter, mRNA; actives raise or lower the signal
Summary of the method: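 HepG2 cells transiently transfected with cis-element-driven reporter transcription units (endogenous TF activity); 24 h compound exposure. Reporter mRNA quantified by RT-PCR, 6-FAM labelling, HpaI digestion and capillary electrophoresis; bidirectional fit versus DMSO baseline.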

[6] = molecular target: Cellular tumor antigen p53 (Homo sapiens) (UniProt P04637); test: ATG_p53_CIS: Attagene CIS-FACTORIAL HepG2 Assay for human p53 Transcription Factor (AID 2282994); details: HepG2 p53 cis-element reporter, Attagene mRNA; actives raise or lower the signal
Chain of Cellular tumor antigen p53 (Homo sapiens) (P04637 whole entry, looked up): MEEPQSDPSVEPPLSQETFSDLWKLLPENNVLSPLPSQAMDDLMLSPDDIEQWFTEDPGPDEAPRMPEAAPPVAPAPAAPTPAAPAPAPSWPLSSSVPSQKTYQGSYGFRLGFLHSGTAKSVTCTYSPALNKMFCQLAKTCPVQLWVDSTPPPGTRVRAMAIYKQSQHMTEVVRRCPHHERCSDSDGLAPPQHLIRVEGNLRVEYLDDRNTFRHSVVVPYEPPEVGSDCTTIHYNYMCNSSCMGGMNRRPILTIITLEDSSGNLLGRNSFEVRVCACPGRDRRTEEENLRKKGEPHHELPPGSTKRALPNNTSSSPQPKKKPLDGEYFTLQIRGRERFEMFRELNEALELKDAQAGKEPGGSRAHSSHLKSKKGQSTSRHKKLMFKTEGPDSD
Summary of the method: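 HepG2, transient MRTU transfection (cis promoter elements, endogenous TFs); 24 h dosing; RNA isolation, RT-PCR, 6-FAM primer extension, HpaI digest, CE fluorescence; bidirectional fit vs DMSO.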

[7] = molecular target: human Peroxisome Proliferator-activated Receptor alpha (PPARa), PPARA (gene 5465) (UniProt Q07869); test: ATG_PPARa_TRANS: Attagene TRANS-FACTORIAL HepG2 Assay for human Peroxisome Proliferator-activated Receptor alpha (PPARa) (AID 2283001; active = hit-call score of the fitted dose curve at least 0.9, where 1 is the maximum)
Chain of human Peroxisome Proliferator-activated Receptor alpha (PPARa), PPARA (gene 5465) (Q07869 whole entry, looked up, the tested form may be a part): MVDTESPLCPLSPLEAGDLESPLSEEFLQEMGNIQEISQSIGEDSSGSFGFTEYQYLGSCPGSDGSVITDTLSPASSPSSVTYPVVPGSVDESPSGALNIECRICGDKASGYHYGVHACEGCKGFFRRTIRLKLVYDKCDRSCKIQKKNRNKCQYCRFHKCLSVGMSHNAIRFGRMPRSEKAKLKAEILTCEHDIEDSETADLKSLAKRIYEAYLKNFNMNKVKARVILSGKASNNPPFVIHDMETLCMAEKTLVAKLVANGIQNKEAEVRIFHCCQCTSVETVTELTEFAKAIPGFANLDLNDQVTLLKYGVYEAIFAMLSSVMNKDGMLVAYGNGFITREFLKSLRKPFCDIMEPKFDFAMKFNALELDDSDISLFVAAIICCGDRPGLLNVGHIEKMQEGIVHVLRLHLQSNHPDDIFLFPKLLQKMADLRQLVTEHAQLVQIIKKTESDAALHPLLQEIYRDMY
Summary of the method: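 HepG2 cells transiently transfected with multiplexed GAL4-UAS reporter units and chimeric NR-Gal4 constructs were dosed for 24 h. Reporter mRNA was measured by RT-PCR with fluorescent labelling and capillary electrophoresis; gain of signal fitted against DMSO.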

[8] = molecular target: human Peroxisome Proliferator-activated Receptor delta (PPARd), PPARD (gene 5467) (UniProt Q03181); test: ATG_PPARd_TRANS: Attagene TRANS-FACTORIAL HepG2 Assay for human Peroxisome Proliferator-activated Receptor delta (PPARd) (AID 2283002; active = hit-call score of the fitted dose curve at least 0.9, where 1 is the maximum)
Chain of human Peroxisome Proliferator-activated Receptor delta (PPARd), PPARD (gene 5467) (Q03181 whole entry, looked up, the tested form may be a part): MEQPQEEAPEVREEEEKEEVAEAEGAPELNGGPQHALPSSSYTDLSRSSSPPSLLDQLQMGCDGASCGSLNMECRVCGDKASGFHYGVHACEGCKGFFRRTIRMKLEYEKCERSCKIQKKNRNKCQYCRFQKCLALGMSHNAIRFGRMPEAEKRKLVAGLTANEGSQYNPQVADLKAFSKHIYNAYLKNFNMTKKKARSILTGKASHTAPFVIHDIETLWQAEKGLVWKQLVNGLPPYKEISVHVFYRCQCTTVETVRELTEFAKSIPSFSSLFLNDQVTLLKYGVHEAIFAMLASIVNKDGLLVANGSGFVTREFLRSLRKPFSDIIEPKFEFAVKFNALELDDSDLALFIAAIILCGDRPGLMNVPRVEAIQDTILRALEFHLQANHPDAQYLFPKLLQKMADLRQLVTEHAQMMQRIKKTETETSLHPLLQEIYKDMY
Summary of the method: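 Multiplexed trans-activation format: HepG2 liver cells expressing exogenous NR-Gal4 chimeras and GAL4-UAS reporters were exposed for 24 h. Reporter mRNA was detected by RT-PCR with capillary electrophoresis fluorescence; activity fitted as gain of signal relative to DMSO.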

[9] = molecular target: Peroxisome proliferator-activated receptor gamma (Homo sapiens) (UniProt P37231); test: ATG_PPARg_TRANS: Attagene TRANS-FACTORIAL HepG2 Assay for human Peroxisome Proliferator-activated Receptor-gamma (PPARg) (AID 2283007; active = hit-call score of the fitted dose curve at least 0.9, where 1 is the maximum)
Chain of Peroxisome proliferator-activated receptor gamma (Homo sapiens) (P37231 whole entry, looked up, the tested form may be a part): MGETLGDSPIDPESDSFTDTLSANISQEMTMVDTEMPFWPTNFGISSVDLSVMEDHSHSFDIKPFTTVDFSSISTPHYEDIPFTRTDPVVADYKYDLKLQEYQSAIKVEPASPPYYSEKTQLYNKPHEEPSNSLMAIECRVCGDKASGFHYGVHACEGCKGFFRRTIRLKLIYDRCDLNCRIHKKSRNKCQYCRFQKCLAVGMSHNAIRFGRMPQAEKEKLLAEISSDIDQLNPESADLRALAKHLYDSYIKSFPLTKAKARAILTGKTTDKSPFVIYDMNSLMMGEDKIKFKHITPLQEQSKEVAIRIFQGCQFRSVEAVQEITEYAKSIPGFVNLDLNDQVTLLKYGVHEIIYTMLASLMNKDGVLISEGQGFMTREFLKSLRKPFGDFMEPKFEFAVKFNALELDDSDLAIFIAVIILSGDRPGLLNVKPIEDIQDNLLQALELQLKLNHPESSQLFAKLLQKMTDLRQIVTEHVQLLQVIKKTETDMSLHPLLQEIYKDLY
Summary of the method: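 Liver-derived HepG2 cells expressing an exogenous NR-Gal4 chimera alongside GAL4-UAS reporter genes; 24 h exposure. Fluorescence of reporter RT-PCR products, separated by capillary electrophoresis, gives mRNA induction relative to DMSO.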

[10] = molecular target: Nuclear receptor subfamily 1 group I member 2 (Homo sapiens) (UniProt O75469); test: ATG_PXR_TRANS: Attagene TRANS-FACTORIAL HepG2 Assay for human Pregnane X Receptor (PXR) (AID 2283008; active = hit-call score of the fitted dose curve at least 0.9, where 1 is the maximum)
Chain of Nuclear receptor subfamily 1 group I member 2 (Homo sapiens) (O75469 whole entry, looked up, the tested form may be a part): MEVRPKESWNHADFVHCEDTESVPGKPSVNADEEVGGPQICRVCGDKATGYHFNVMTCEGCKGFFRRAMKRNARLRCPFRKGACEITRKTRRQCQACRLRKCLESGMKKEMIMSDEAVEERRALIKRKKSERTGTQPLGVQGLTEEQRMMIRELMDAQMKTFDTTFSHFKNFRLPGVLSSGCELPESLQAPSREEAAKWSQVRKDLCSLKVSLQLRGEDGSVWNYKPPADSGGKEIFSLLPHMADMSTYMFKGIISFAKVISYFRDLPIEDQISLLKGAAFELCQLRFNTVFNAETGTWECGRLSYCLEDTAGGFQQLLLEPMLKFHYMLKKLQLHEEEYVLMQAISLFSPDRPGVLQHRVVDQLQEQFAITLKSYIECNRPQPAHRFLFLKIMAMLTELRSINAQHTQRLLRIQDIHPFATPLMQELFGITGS
Summary of the method: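 Read-out is fluorescence of labelled reporter cDNA fragments separated by capillary electrophoresis after RT-PCR and HpaI digestion. Source: HepG2 cells carrying PXR-GAL4/UAS reporter constructs, treated 24 h; activity fitted upward relative to DMSO.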

[11] = molecular target: human RAR-related Orphan Receptor beta (RORb), RORB (gene 6096) (UniProt Q92753); test: ATG_RORb_TRANS: Attagene TRANS-FACTORIAL HepG2 Assay for human RAR-related Orphan Receptor beta (RORb) (AID 2283010; active = hit-call score of the fitted dose curve at least 0.9, where 1 is the maximum)
Chain of human RAR-related Orphan Receptor beta (RORb), RORB (gene 6096) (Q92753 whole entry, looked up, the tested form may be a part): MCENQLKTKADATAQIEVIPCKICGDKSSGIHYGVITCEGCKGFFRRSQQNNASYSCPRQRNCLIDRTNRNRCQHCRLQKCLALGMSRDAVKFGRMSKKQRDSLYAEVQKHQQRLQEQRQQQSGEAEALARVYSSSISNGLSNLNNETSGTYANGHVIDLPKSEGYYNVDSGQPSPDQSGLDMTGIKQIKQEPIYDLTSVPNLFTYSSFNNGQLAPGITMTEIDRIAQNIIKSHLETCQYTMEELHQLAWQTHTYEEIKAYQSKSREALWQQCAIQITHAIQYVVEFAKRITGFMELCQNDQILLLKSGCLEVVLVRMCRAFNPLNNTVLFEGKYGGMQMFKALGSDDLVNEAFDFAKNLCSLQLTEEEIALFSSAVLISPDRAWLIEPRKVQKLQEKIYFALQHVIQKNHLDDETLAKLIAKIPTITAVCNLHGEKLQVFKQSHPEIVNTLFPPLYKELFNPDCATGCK
Summary of the method: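 HepG2 cells were transiently transfected with multiplexed GAL4-UAS reporter units expressing chimeric nuclear receptor–GAL4 proteins, then dosed for 24 h. Reporter mRNA was quantified by RT-PCR with fluorescent labelling and capillary electrophoresis; gain of signal was fitted relative to DMSO.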

[12] = molecular target: human Retinoic Acid Receptor gamma (RARg), RARG (gene 5916) (UniProt P13631); test: ATG_RARg_TRANS: Attagene TRANS-FACTORIAL HepG2 Assay for human Retinoic Acid Receptor gamma (RARg) (AID 2283009; active = hit-call score of the fitted dose curve at least 0.9, where 1 is the maximum)
Chain of human Retinoic Acid Receptor gamma (RARg), RARG (gene 5916) (P13631 whole entry, looked up, the tested form may be a part): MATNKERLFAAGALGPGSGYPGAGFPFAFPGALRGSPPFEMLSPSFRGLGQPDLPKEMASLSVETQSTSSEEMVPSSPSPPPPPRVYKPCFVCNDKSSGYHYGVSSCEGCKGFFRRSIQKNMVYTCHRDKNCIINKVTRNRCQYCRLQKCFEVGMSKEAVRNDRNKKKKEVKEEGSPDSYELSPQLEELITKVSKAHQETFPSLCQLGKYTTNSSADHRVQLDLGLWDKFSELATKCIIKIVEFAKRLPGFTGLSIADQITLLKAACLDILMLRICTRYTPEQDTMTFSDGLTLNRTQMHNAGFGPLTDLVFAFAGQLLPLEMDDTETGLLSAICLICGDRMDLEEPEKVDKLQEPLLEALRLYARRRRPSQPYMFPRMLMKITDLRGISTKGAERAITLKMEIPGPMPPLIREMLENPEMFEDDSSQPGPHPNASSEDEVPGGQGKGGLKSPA
Summary of the method: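 HepG2 cells transiently transfected with multiplexed reporter units expressing chimeric RARg-GAL4 and GAL4-UAS-driven reporters; 24 h compound exposure. Reporter mRNA quantified by RT-PCR with fluorescent labelling and capillary electrophoresis; gain-of-signal fitted relative to DMSO baseline.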

[13] = molecular target: human Retinoic Acid Receptor beta (RARb), RARB (gene 5915) (UniProt P10826); test: ATG_RARb_TRANS: Attagene TRANS-FACTORIAL HepG2 Assay for human Retinoic Acid Receptor beta (AID 2283004; active = hit-call score of the fitted dose curve at least 0.9, where 1 is the maximum)
Chain of human Retinoic Acid Receptor beta (RARb), RARB (gene 5915) (P10826 whole entry, looked up, the tested form may be a part): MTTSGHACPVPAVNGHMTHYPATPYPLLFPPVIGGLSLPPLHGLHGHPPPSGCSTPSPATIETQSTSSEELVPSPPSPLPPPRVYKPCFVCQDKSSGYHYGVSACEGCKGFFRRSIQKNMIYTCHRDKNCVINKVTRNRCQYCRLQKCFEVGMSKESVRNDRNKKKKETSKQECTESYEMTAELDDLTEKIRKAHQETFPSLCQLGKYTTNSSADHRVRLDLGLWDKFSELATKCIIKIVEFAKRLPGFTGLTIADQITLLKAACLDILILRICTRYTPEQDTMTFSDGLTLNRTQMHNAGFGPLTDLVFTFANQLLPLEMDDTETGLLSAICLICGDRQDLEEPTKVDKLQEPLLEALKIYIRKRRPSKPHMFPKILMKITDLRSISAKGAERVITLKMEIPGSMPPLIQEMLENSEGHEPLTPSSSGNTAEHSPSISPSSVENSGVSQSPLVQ
Summary of the method: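 HepG2 cells transiently transfected with multiplexed GAL4-UAS reporter units expressing chimeric NR–Gal4 fusions; 24 h compound exposure. Reporter mRNA quantified by RT-PCR, 6-FAM labelling, HpaI digestion and capillary electrophoresis; gain-of-signal fitted against DMSO baseline.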

[14] = molecular target: Retinoic acid receptor alpha (Homo sapiens) (UniProt P10276); test: ATG_RARa_TRANS: Attagene TRANS-FACTORIAL HepG2 Assay for human Retinoic Acid Receptor alpha (RARa) (AID 2283005; active = hit-call score of the fitted dose curve at least 0.9, where 1 is the maximum)
Chain of Retinoic acid receptor alpha (Homo sapiens) (P10276 whole entry, looked up, the tested form may be a part): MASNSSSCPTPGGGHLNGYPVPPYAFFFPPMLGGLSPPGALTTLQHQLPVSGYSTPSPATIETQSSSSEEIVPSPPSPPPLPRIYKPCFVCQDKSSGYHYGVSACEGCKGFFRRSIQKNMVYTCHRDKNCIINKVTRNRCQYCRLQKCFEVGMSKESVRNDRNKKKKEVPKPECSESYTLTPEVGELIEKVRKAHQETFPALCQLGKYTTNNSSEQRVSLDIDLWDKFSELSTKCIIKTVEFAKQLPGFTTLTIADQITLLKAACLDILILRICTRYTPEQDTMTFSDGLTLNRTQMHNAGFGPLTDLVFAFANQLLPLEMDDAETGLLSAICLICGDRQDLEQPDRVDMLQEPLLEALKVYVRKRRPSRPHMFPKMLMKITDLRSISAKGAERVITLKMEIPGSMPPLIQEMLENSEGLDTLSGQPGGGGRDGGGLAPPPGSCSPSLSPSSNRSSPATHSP
Summary of the method: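 HepG2 cells transiently transfected with multiple reporter units expressing chimeric RARα-GAL4 fusion, with GAL4-UAS-driven reporters. After 24 h compound exposure, reporter mRNA induction quantified by RT-PCR and capillary electrophoresis with fluorescent labeling; gain-of-signal fitted relative to DMSO control.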

Measured: AC50

Cc1[nH]c(=O)c(C#N)cc1-c1ccncc1
not listed: [11] | [12] | [13] | [14]
inactive: all other assays above

COc1cc([C@@H]2c3cc4c(cc3[C@@H](O[C@@H]3O[C@@H]5CO[C@@H](C)O[C@H]5[C@H](O)[C@H]3O)[C@H]3COC(=O)[C@H]23)OCO4)cc(OC)c1O
not listed: [10] | [12] | [13] | [14]
inactive: all other assays above

CCCC(=O)OC(C)(C)Cc1ccccc1
active: [4] 145 µM
not listed: [11] | [12] | [13] | [14]
inactive: all other assays above

CCO/C=C1\N=C(c2ccccc2)OC1=O
not listed: [11] | [12] | [13] | [14]
inactive: all other assays above

NCc1ccco1
not listed: [9] | [11] | [13] | [14]
inactive: all other assays above

Cc1cc(S(=O)(=O)O)ccc1N=Nc1c(O)ccc2ccccc12
not listed: [8]
inactive: all other assays above

Cc1cccc(Nc2ccccc2)c1
active: [4] 70.6 µM | [9] 85.4 µM
inactive: [1] | [2] | [3] | [5] | [6] | [7] | [8]

Cc1cc(=O)oc2cc(N(C)C)ccc12
active: [5] 57.4 µM
not listed: [11] | [12] | [13] | [14]
inactive: all other assays above

CCCCCCCC(=O)OCC(O)CO (stereo not drawn)
not listed: [11] | [13]
inactive: all other assays above

CCCSc1ccc2nc(NC(=O)OC)[nH]c2c1
not listed: [9] | [11] | [12] | [13] | [14]
inactive: all other assays above

COC(=O)c1ccc([N+](=O)[O-])cc1
not listed: [10] | [12] | [13] | [14]
inactive: all other assays above
